# Assay results from PubChem BioAssay AID1259397 (Fisher Drug Discovery Resource Center, 2018).
# Values joined by “and” are separate entries in the source; they are usually repeats but may differ in a detail not shown here. Equal values may be shown once. The whole screen tested about 130,000 compounds, of which about 230 (0.18%) were called active. This is one part of a sample in which actives are shown more often than they occur. Unmarked numbers belong to inactive results.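 How the source made its calls: active means inhibition of cGAS enzyme activity at or above 60%; inactive means the rest.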
# Target: Cyclic GMP-AMP synthase (Mus musculus) (UniProt Q8C6L5)
# Test: inhibitors of Mus musculus cyclic GMP-AMP synthase, initial high-throughput assay, cell-free, RapidFire MS (AID 1259397);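 further: enzyme stimulated by 45 bp dsDNA with ATP and GTP substrates; cGAMP share of summed cGAMP plus half ATP and half GTP signals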
# Settings: recombinant mouse cGAS, cGAMP by RapidFire MS; at 12.5 µM; hits give high values
# Sequence of Cyclic GMP-AMP synthase (Mus musculus) (Q8C6L5 whole entry, looked up): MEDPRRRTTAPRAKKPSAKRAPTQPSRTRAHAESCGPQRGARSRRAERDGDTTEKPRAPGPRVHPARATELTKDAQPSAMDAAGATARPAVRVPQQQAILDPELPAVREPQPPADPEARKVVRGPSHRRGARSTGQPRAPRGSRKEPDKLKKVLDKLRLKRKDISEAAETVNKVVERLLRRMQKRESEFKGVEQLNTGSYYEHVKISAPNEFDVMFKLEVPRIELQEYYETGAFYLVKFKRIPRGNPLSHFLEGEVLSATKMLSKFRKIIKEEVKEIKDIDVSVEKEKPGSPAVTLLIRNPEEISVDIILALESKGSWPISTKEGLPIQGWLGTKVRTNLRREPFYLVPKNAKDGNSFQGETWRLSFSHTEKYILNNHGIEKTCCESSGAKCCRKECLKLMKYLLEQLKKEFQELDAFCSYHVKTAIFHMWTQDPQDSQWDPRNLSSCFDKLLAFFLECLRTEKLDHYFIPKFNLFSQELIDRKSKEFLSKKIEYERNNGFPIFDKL
row,Structure (SMILES),inhibition
1,CS(=O)(=O)Cc1nc(-c2cc3c(cc2F)NC(=O)CC3)cs1,-12.8%
2,CN(C)CCNc1cc(-c2n[nH]c(C(F)(F)F)n2)c2cc[nH]c2n1,-6.32%
3,N#CC(Cc1ccccc1)NC(=O)/C=C/c1ccccc1Br (stereo unspecified),8.15%
4,Cc1cc(C)n(C(=O)C(C)n2cc([N+](=O)[O-])cn2)n1 (stereo unspecified),-19.7%
5,CCO[C@H]1COC[C@@H]1NCC(=O)Nc1ccc(Cl)c(OC)c1,-5.39%
6,CC(N)=C(C#N)C(=O)COC(=O)c1ccc([N+](=O)[O-])o1,-1.77%
7,Cc1cc(-n2cnnc2)ncc1-c1ccc(O)cc1,-7.05%
8,CN(Cc1nc(-c2ccc(Br)s2)no1)c1nccs1,-1.14%
9,CCN(CC(=O)NC(C)(C)C)c1cc(Cl)nc(N)n1,-6.72%
10,CC(CCS(C)=O)NC(=O)Nc1ncc(-c2ccccc2)s1 (stereo unspecified),-2.71%
11,OCC1(Cc2ccccc2Cl)CCN(C2CCN(c3ccccc3)CC2)CC1,-7.34%
12,COc1ccc(NC(=O)CCC2CCN(Cc3ccc(SC)cc3)CC2)c(OC)c1,-5.25%
13,Cc1[nH]n2c(=O)c3c(nc2c1-c1cccc2ccccc12)CCCC3,1.14%
14,CCC1CCC(N(CC(=O)NC(C)C(=O)N(C)C)C(C)c2ccc(F)cc2)CC1 (stereo unspecified),-8.3%
15,COc1ccc(CC(=O)OCc2cc(-c3ccc4c(c3)OCO4)on2)cc1OC,-7.02%
16,CCCn1c(=O)n(C)c(=O)c2c(SCC(=O)C(C#N)=C(C)N)nc(CC(C)C)nc21,-1.38%
17,COc1ccc(OC)c(NC(=O)C(C)N2CCN(Cc3ccc(Cl)s3)CC2)c1 (stereo unspecified),-4.59%
18,Cc1noc(CNC(=O)C2CC(=O)N(CC(F)(F)F)C2)n1 (stereo unspecified),1.05%
19,CC(=O)NN=C1CCCc2c(C)cc(C)cc21,23.5%
20,CCOc1cn2c(cc1=O)C(=O)N(CCNC(=O)c1ccc(C)cc1)CC2,-4.57%
21,CC(C)c1cc(C2CCN(C(=O)CN3CCOC3=O)CC2)[nH]n1,-25.2%
22,Cc1ccc(NC(=O)CN2CCCN(c3ccc(C(F)(F)F)cn3)CC2)cc1,-2.92%
23,COc1ccc(C(=O)NC2CC2)cc1OC1CCN(C/C=C/c2ccccc2)CC1,-2.34%

row,Structure (SMILES),inhibition
1,CCOCC(O)CN1CCN(C(=O)Cn2ccccc2=O)CC1 (stereo unspecified),-5.1%
2,CN(C(=O)c1ccc(=O)[nH]n1)C1c2ccccc2-c2ccccc21,-2.89% and -15.8%
3,Cc1cc(C)n(CC2CCN(C(=O)C3CCN(S(C)(=O)=O)CC3)CC2)n1,-6.54%
4,COc1ccc2c(c1)CCc1cc(C(=O)NC(C)c3c(C)nn(C)c3C)sc1-2 (stereo unspecified),0.0306%
5,COc1ccc(-c2csc(=Nc3cc(OC)cc(OC)c3)n2NC(=O)C(C)Oc2ccc(Cl)cc2C)cc1 (stereo unspecified),1.02%
6,Cc1ccc(-c2cnc(C(O)c3cccc(C)c3C)[nH]2)cc1 (stereo unspecified),-3.19%
7,Cc1noc(C)c1C(=O)N1CCC1(C)C(=O)NS(=O)(=O)c1ccc(C#N)cc1 (stereo unspecified),-9.56%
8,C=CCNC(=O)c1cccnc1-c1ccc(OC)c2ncccc12,-6.67%
9,COc1ccc(NC2CCCN(c3nc(C(F)(F)F)nc(C)c3C)C2)cc1 (stereo unspecified),-21.1%
10,Cc1ccccc1NC(=O)Cn1cc(S(=O)(=O)c2ccc(F)cc2)c(=O)c2cc3c(cc21)OCO3,-8.2%
11,O=[N+]([O-])c1cc(S(=O)(=O)C(F)(F)F)ccc1N1CCCC1,-9.38%
12,Cc1ccc(NS(=O)(=O)c2ccccc2C(F)(F)F)cc1C,-9.68%
13,CCNC(=O)c1cc(Cl)ccc1NS(=O)(=O)c1cn[nH]c1,-6.14%
14,Cc1nc2ccc(C(=O)N3CCC4(CC3)Nc3ccccc3C(=O)N4CCO)cc2[nH]1,-0.499%
15,Cc1[nH]n(-c2nc(O)c(C)c(=O)[nH]2)c(=O)c1CCO,-3.37%
16,COc1cc2c(cc1CNC1CCN(Cc3ccccc3)C1)OC(C)C2 (stereo unspecified),-13.3%
17,Cc1nc2c(c(NCc3csc(-c4cnccn4)n3)n1)CCN(C)CC2,-14.9%
18,CCN(CCn1cccn1)C(=O)CC1C(=O)NCCN1C1Cc2ccccc2C1 (stereo unspecified),3.93% and -3.95%
19,Cc1ccc(C)c(CNc2cccc(C(=O)N3CCC(O)CC3)c2)c1,-8.84%
20,O=C(O)c1cc(-c2ccccc2)nn1-c1ccc(Cl)cc1,-1.5%
21,CCN(CC)C(=O)N1CCCC(C(=O)Nc2ccc(S(=O)(=O)C(F)F)cc2)C1 (stereo unspecified),6.42%
22,O=C(CCn1c(=O)oc2cc(Cl)ccc21)N1CCN(c2ccccc2Cl)CC1,-7.84%
23,COc1cc(NC(=O)[C@@H](C)N2Cc3ccc(NCC(C)C)nc3C2=O)cc(OC)c1,7.27%

row,Structure (SMILES),inhibition
1,CC(Nc1ncnc2sc3c(c12)CCCC3)c1ccccc1 (stereo unspecified),-2.34%
2,O=C(NCCc1ccccc1)C1=COC2=NC(=O)N(Cc3ccccc3C(F)(F)F)CCN12,-9.37%
3,CCOc1ccc2c(c1)C(C)CC(C)(C)N2C(=O)C1CCN(C(=O)C2CC2)CC1 (stereo unspecified),-7.85%
4,C=CC[C@H]1CC(C)=C[C@H](CC=C)N1C(=O)c1cnc2cccc(C)n2c1=O,-2.04%
5,O=c1oc2c(CN3CC4CC(C3)c3cccc(=O)n3C4)c(O)ccc2cc1-c1nc2ccccc2s1 (stereo unspecified),-0.297%
6,COC(=O)CCC(=O)N1CCCC(C(=O)c2ccc(-c3ccccc3)cc2)C1 (stereo unspecified),-2.49%
7,COc1ccc(NC(C)=O)cc1S(=O)(=O)Oc1ccc2c(c1)CCC2,-14.7%
8,Cc1cc(C)c(S(=O)(=O)Nc2ccc(-c3cn4ccc(C)nc4n3)cc2)c(C)c1,-25.3%
9,CC1=C(C(=O)N2CCC(N3CCC(C(=O)NCC4CCCO4)CC3)CC2)OCCO1 (stereo unspecified),-2.1%
10,O=C1CN(c2ccc(NC(=O)c3ccc4c(c3)COC4)cc2)CCN1,-2.78%
11,N#Cc1ccc(C2=CSC3=NS(=O)(=O)CCN23)cc1,-8.31%
12,CCC(C(=O)N1CC=CCC1)n1cc(C(C)=O)c2ccccc21 (stereo unspecified),-14.3%
13,COC(=O)NC(C)C(=O)NCc1cccnc1Oc1c(C)cccc1C (stereo unspecified),-19.5%
14,COc1ccc(-n2c(C)nc3ccc(NC(=O)Nc4ccc(C)cc4C)cc3c2=O)cc1,-11.4%
15,COc1ccc(C2=CCN(C(=O)c3csc(NC(C)=O)n3)CC2)cc1,-5.03%
16,CCCCOC1CC(N(C)Cc2ccc(S(=O)(=O)N(C)C)o2)C1(C)C (stereo unspecified),-31.6%
17,CCCN(C)CC1CCN(C(C)C(=O)Nc2ccc(C(F)(F)F)cc2)C1 (stereo unspecified),93.9% (active)
18,CCCCN(CCCC)C(=O)c1[nH]c(C)c(C(C)=O)c1C,-6.21%
19,Cc1ccc(NC(=O)Cc2nc(-c3ccc4c(c3)CCO4)cs2)c(C)c1,4.73%
20,CCn1ccc(C(=O)NCc2cccnc2Oc2ccc(C)nc2)n1,4.9%
21,NC(=O)Cn1nnc(-c2ccccc2Br)n1,-12.5%
22,CCC(c1ccccc1)C1(O)OC(=O)c2ccccc21 (stereo unspecified),-3.91%
23,CN1CCN2CCN(C(=O)c3cccc(N4CCNC4=O)c3)CC2C1=O (stereo unspecified),-13.8%

row,Structure (SMILES),inhibition
1,CN=c1scc(-c2ccc(Br)cc2)n1N=Cc1cc(OC)c(OC)c(OC)c1,-11.7%
2,COc1cc(C)c(CN2CCN(C(=O)C3=COCCO3)CC2)cc1OC,0.561%
3,Cn1ccnc1CN(C(=O)c1scc2c1CCCC2)C1CC1,-27.6%
4,CC(Nc1cccc(Br)c1)N1C(=O)CCC1=O (stereo unspecified),-5.36%
5,O=C(NCC1(c2ccc(F)cc2)CCCC1)C1CCN(C(=O)C2CC2)CC1,0.199%
6,Fc1ccc(-c2[nH]ncc2CNCc2ccc(OC(F)(F)F)cc2)c(F)c1,-8.38%
7,CC1CN(Cc2ccccc2F)CCO1 (stereo unspecified),-0.301%
8,CCC(=O)N1CCN(c2ccc(Cl)cc2NC(=O)c2cccs2)CC1,-6.87%
9,COc1cc(C=C2SC(=S)NC2=O)cc(Br)c1O,12%
10,Cc1nc(-c2cccs2)sc1C(=O)OCc1cc(=O)n2c(C)csc2n1,17.2%
11,O=S(=O)(c1ccc2c(c1)OCCCO2)N1CCCC(c2nc3ccccc3s2)C1 (stereo unspecified),10%
12,COC(=O)C[C@H]1[C@]2(C)C[C@@]34OC5(C)OC6(C(OC(C)=O)[C@@]3(OC(C)=O)[C@H]2OC(C)=O)C2CC(=O)O[C@@H](c3ccoc3)[C@]2(C)CCC6(O5)[C@]14C (stereo partly specified),1.62%
13,CC(C)C1CN(C(=O)CCn2cncn2)CCCN1Cc1ccc(F)cc1 (stereo unspecified),-18%
14,CCCN1C(=O)CCc2cc(NC(=O)COC)ccc21,-1.31%
15,Cc1nn(C)c(C)c1C(=O)N(C)Cc1ccc(Cl)cc1,-0.861%
16,COc1cc(CNC(C)(C)CO)ccc1OCC(=O)Nc1ccc(C)cc1,-4.89%
17,CCOc1ccc(Cl)cc1S(=O)(=O)N1CCN(CCO)CC1,-1.81%
18,CN(C)c1ccc(N2CC(=O)C(c3nc(-c4cccc(Cl)c4)cs3)C2=N)cc1 (stereo unspecified),-4.69%
19,C=C(C)Cn1c(N2CCN(Cc3cccc(C)c3)CC2)nc2c1c(=O)[nH]c(=O)n2C,-6.09%
20,CN(Cc1cn[nH]c1-c1ccc(F)cc1)C(=O)Cc1c[nH]c2ccccc12,-11.3%
21,O=C(CN1C(=O)NC2(CCCC2)C1=O)N1CCN(C(=O)c2cccs2)CC1,-1.67%
22,OC(c1ccc(Cl)c(F)c1)c1ncc(-c2ccccc2Cl)[nH]1 (stereo unspecified),-1.95%
